Reference: PubChem BioAssay AID1159580 (chemical genetic matrix, 2015)
In all, about 5,500 compounds went through this assay and about 2,000 (36%) were called active. About 18% were inconclusive and are not listed. Cut-off read from the data, not from the text of the source: active = normalized growth mostly below about 0.91 (no sharp cut-off); inconclusive = no clear call, values can overlap the other calls; inactive = mostly above about 0.92. The list shows a part of the results.

Experiment: chemical genetic growth profiling, strain panel (AID 1159580);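 note: tested at 20 µM; growth read once vehicle control cultures reached saturation at 30 °C; 1 = growth at the plate median or of vehicle wells; lower values mean less growth of the strain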
Details: growth OD

Measured: normalized growth

CC(=O)O[C@]1(C(C)=O)CCC2C3C=C(C)C4=CC(=O)CCC4(C)C3CCC21C (stereo partly specified)
inactive: S. cerevisiae deletion strains, locus YKL009W, strain mrt4, hits give low values 0.963 | S. cerevisiae deletion strains, locus YKL068W, hits give low values 0.98 | S. cerevisiae deletion strains, locus YKL160W, strain elf1, hits give low values 0.955 | S. cerevisiae deletion strains, locus YKL190W, strain CNB1, hits give low values 0.93 | S. cerevisiae deletion strains, locus YKR026C, strain gcn3, hits give low values 0.976 | S. cerevisiae deletion strains, locus YKR091W, strain srl3, hits give low values 0.96 | S. cerevisiae deletion strains, locus YLL026W, hits give low values 0.941 | S. cerevisiae deletion strains, locus YLL041C, strain sdh2, hits give low values 0.969 | S. cerevisiae deletion strains, locus YLR039C, strain RIC1, hits give low values 0.859 | S. cerevisiae deletion strains, locus YLR058C, strain SHM2, hits give low values 0.988 | S. cerevisiae deletion strains, locus YLR102C, strain apc9, hits give low values 0.979 | S. cerevisiae deletion strains, locus YLR113W, strain HOG1, hits give low values 0.949 | S. cerevisiae deletion strains, locus YLR221C, strain rsa3, hits give low values 0.957 | S. cerevisiae deletion strains, locus YLR258W, strain gsy2, hits give low values 0.956 | S. cerevisiae deletion strains, locus YLR262C, strain YPT6, hits give low values 0.859 | S. cerevisiae deletion strains, locus YLR268W, strain sec22, hits give low values 0.913 | S. cerevisiae deletion strains, locus YLR330W, strain CHS5, hits give low values 0.964 | S. cerevisiae deletion strains, locus YLR357W, strain rsc2, hits give low values 0.953 | S. cerevisiae deletion strains, locus YLR370C, strain arc18, hits give low values 0.96 | S. cerevisiae deletion strains, locus YLR371W, strain rom2, hits give low values 0.984 | S. cerevisiae deletion strains, locus YLR384C, strain iki3, hits give low values 0.964 | S. cerevisiae deletion strains, locus YML016C, strain PPZ1, hits give low values 0.992 | S. cerevisiae deletion strains, locus YML032C, strain rad52, hits give low values 0.96 | S. cerevisiae deletion strains, locus YML124C, strain tub3, hits give low values 0.976 | S. cerevisiae deletion strains, locus YMR058W, strain fet3, hits give low values 0.913 | S. cerevisiae deletion strains, locus YMR078C, strain ctf18, hits give low values 0.961 | S. cerevisiae deletion strains, locus YMR125W, strain sto1, hits give low values 0.995 | S. cerevisiae deletion strains, locus YMR129W, hits give low values 0.967 | S. cerevisiae deletion strains, locus YMR205C, strain PFK2, hits give low values 0.888 | S. cerevisiae deletion strains, locus YMR231W, strain pep5, hits give low values 0.967 | S. cerevisiae deletion strains, locus YMR263W, strain SAP30, hits give low values 0.922 | S. cerevisiae deletion strains, locus YMR307W, strain GAS1, hits give low values 0.817 | S. cerevisiae deletion strains, locus YNL067W, strain RPL9B, hits give low values 0.914 | S. cerevisiae deletion strains, locus YNL128W, strain TEP1, hits give low values 0.98 | S. cerevisiae deletion strains, locus YNL153C, strain GIM3, hits give low values 0.929 | S. cerevisiae deletion strains, locus YNL183C, strain NPR1, hits give low values 0.939 | S. cerevisiae deletion strains, locus YNL209W, strain ssb2, hits give low values 0.985 | S. cerevisiae deletion strains, locus YNL248C, strain rpa49, hits give low values 0.958 | S. cerevisiae deletion strains, locus YNL250W, strain rad50, hits give low values 0.938 | S. cerevisiae deletion strains, locus YNL271C, strain bni1, hits give low values 0.949 | S. cerevisiae deletion strains, locus YNL298W, strain CLA4, hits give low values 0.966 | S. cerevisiae deletion strains, locus YNL322C, strain KRE1 (second series), hits give low values 0.972 | S. cerevisiae deletion strains, locus YNL322C, strain KRE1, hits give low values 0.983 | S. cerevisiae deletion strains, locus YNR049C, strain mso1, hits give low values 0.958 | S. cerevisiae deletion strains, locus YNR052C, strain pop2, hits give low values 0.99 | S. cerevisiae deletion strains, locus YOL006C, strain TOP1, hits give low values 0.85 | S. cerevisiae deletion strains, locus YOL012C, strain htz1 0.402 | S. cerevisiae deletion strains, locus YOL147C, strain pex11, hits give low values 0.981 | S. cerevisiae deletion strains, locus YOR001W, strain rrp6, hits give low values 0.947 | S. cerevisiae deletion strains, locus YOR061W, strain CKA2, hits give low values 0.977 | S. cerevisiae deletion strains, locus YOR069W, strain VPS5, hits give low values 0.998 | S. cerevisiae deletion strains, locus YOR070C, strain gyp1, hits give low values 0.967 | S. cerevisiae deletion strains, locus YOR080W, strain dia2, hits give low values 0.953 | S. cerevisiae deletion strains, locus YOR083W, strain WHI5, hits give low values 0.9 | S. cerevisiae deletion strains, locus YOR106W, strain vam3, hits give low values 0.877 | S. cerevisiae deletion strains, locus YOR136W, strain idh2, hits give low values 0.971 | S. cerevisiae deletion strains, locus YOR144C, strain elg1, hits give low values 0.985 | S. cerevisiae deletion strains, locus YOR231W, strain MKK1, hits give low values 0.961 | S. cerevisiae deletion strains, locus YOR265W, strain rbl2, hits give low values 0.954 | S. cerevisiae deletion strains, locus YOR290C, strain snf2, hits give low values 0.969 | S. cerevisiae deletion strains, locus YOR316C, strain cot1, hits give low values 0.979 | S. cerevisiae deletion strains, locus YPL051W, strain arl3, hits give low values 0.922 | S. cerevisiae deletion strains, locus YPL055C, strain LGE1, hits give low values 0.828 | S. cerevisiae deletion strains, locus YPL106C, strain sse1, hits give low values 1.05 | S. cerevisiae deletion strains, locus YPL240C, strain hsp82, hits give low values 0.963 | S. cerevisiae deletion strains, locus YPL241C, strain CIN2, hits give low values 0.982 | S. cerevisiae deletion strains, locus YPL256C, strain CLN2, hits give low values 0.915 | S. cerevisiae deletion strains, locus YPR119W, strain clb2, hits give low values 0.983 | S. cerevisiae deletion strains, locus YPR141C, strain kar3, hits give low values 0.972 | S. cerevisiae deletion strains, locus YPR163C, strain tif3, hits give low values 0.983 | S. cerevisiae deletion strains, locus YPR167C, strain met16, hits give low values 0.977
active: S. cerevisiae deletion strains, locus YKL085W, strain MDH1 (second series), hits give low values 0.908 | S. cerevisiae deletion strains, locus YKL085W, strain MDH1, hits give low values 0.908 | S. cerevisiae deletion strains, locus YKR001C, strain vps1, hits give low values 0.81 | S. cerevisiae deletion strains, locus YLL001W, strain dnm1, hits give low values 0.886 | S. cerevisiae deletion strains, locus YLR027C, strain aat2, hits give low values 0.919 | S. cerevisiae deletion strains, locus YLR262C, strain YPT6 (second series), hits give low values 0.699 | S. cerevisiae deletion strains, locus YLR320W, strain mms22, hits give low values 0.864 | S. cerevisiae deletion strains, locus YLR342W, strain FKS1 (second series), hits give low values 0.759 | S. cerevisiae deletion strains, locus YLR342W, strain FKS1, hits give low values 0.768 | S. cerevisiae deletion strains, locus YLR418C, strain cdc73, hits give low values 0.627 | S. cerevisiae deletion strains, locus YML120C, strain ndi1, hits give low values 0.906 | S. cerevisiae deletion strains, locus YMR223W, strain ubp8, hits give low values 0.888 | S. cerevisiae deletion strains, locus YNL071W, strain lat1, hits give low values 0.822 | S. cerevisiae deletion strains, locus YNL233W, strain BNI4, hits give low values 0.862 | S. cerevisiae deletion strains, locus YNL307C, strain MCK1, hits give low values 0.714 | S. cerevisiae deletion strains, locus YOR184W, strain ser1, hits give low values 0.746 | S. cerevisiae deletion strains, locus YOR270C, strain vph1, hits give low values 0.718 | S. cerevisiae deletion strains, locus YPL078C, strain atp4, hits give low values 0.855 | S. cerevisiae deletion strains, strain wtn01, hits give low values 0.881 | S. cerevisiae strains, strain wild type, hits give low values 0.88
